Molecules are shown by their SMILES. Results filed as inconclusive are left out. Active and inactive are the calls of the source. Rule for the calls: active = hit-call score of the fitted dose curve at least 0.9, where 1 is the maximum; inconclusive = response in the unintended direction; inactive = score below 0.9.

The nature of experiment [1]: Tanguay_ZF_120hpf_NC_legacy: (Legacy) Oregon State University Tanguay Lab 120 Hour Post-fertilization zebrafish Assay for Notochord and Tail Malformation (AID 2283656). Summed up: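 Binary scoring of notochord distortion by brightfield microscopy; embryos dying were not scored. Wild-type Tropical 5D embryos, chorion removed, exposed singly and statically from 6 to 120 hpf, 28C, sealed, 0.64% DMSO.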

Read-out in experiment [2]: Broad substrate specificity ATP-binding cassette transporter ABCG2 (Homo sapiens) (UniProt Q9UNQ0)
As to the kind of experiment: CLD_ABCG2_6hr: CellzDirect (CLD) Gene Expression Assay for ABC Transporter (ABCG2) at 6 hours (AID 2283660). Summed up: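 ABCG2 mRNA induction measured by qNPA chemiluminescence in human primary hepatocyte cultures, 6 h post-dose. Chemicals tested at several concentrations against a 0.2% DMSO vehicle; positive-direction fit relative to DMSO.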

Read-out in experiment [3]: alkyl and aryl transferase (GSTA2), GSTA2 (gene 2939)
As to the kind of experiment: CLD_GSTA2_6hr: CellzDirect (CLD) Gene Expression Assay for alkyl and aryl transferase (GSTA2) at 6 hours (AID 2283666). Summed up: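 GSTA2 transcript induction at 6 h, quantified by nuclease protection (qNPA) with chemiluminescent detection, in human liver primary hepatocytes exposed to several compound concentrations with 0.2% DMSO as baseline; phase-contrast morphology annotated apparent cytotoxicity.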

The nature of experiment [4]: Tanguay_ZF_120hpf_TR_legacy: (Legacy) Oregon State University Tanguay Lab 120 Hour Post-fertilization zebrafish Assay for Touch Response (AID 2283667). Summed up:
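Readout is presence or absence of touch response in 120 hpf zebrafish larvae, assessed by brightfield observation after continuous static exposure at 28C. Final vehicle was 0.64% (vol/vol) DMSO.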

Read-out in experiment [5]: organic anion transporter (SLCO1B1), SLCO1B1 (gene 10599)
Briefly: CLD_SLCO1B1_6hr: CellzDirect (CLD) Gene Expression Assay for organic anion transporter (SLCO1B1) at 6 hours (AID 2283668).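 Note: active means mRNA induction above DMSO baseline.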 In short, it runs like this:
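SLCO1B1 mRNA induction measured 6 h after dosing by quantitative nuclease protection with chemiluminescent read-out, in human primary hepatocyte cultures given chemicals at several concentrations (vehicle 0.2% DMSO). Increase over DMSO baseline fitted; morphology-based cytotoxicity annotated yes/no.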

A short description of experiment [6]: CLD_ACTIN_24hr: CellzDirect (CLD) Gene Expression Assay for Baseline Control (Actin) at 24 hours (AID 2283670). In short, it runs like this:
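This 24 h qNPA (S1 nuclease protection, chemiluminescence) actin transcript readout in cultured human liver primary cells serves as baseline control. Signal is fitted upward relative to 0.2% DMSO; chemicals tested at multiple concentrations across two donor preparations.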

Read-out in experiment [7]: glucuronosyltransferase (UGT1A1), UGT1A1 (gene 54658)
As to the kind of experiment: CLD_UGT1A1_6hr: CellzDirect (CLD) Gene Expression Assay for glucuronosyltransferase (UGT1A1) at 6 hours (AID 2283672). Summed up: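 UGT1A1 mRNA induction, read by quantitative nuclease protection assay, 6 h after dosing primary human hepatocytes (two donors, 0.2% DMSO vehicle). Gain of signal fitted relative to vehicle.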

Read-out in experiment [8]: ABC Transporter (ABCB11), ABCB11 (gene 8647)
As to the kind of experiment: CLD_ABCB11_6hr: CellzDirect (CLD) Gene Expression Assay for ABC Transporter (ABCB11) at 6 hours (AID 2283675).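 Note: hits raise ABCB11 mRNA level so AC50 marks induction.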 In short, it runs like this: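 Read-out was ABCB11 mRNA gain of signal by quantitative nuclease protection assay, relative to 0.2% DMSO vehicle, 6 h post-dose. Cells were primary human hepatocytes from two donors, treated across multiple concentrations; phase-contrast cytotoxicity noted yes/no.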

Read-out in experiment [9]: sulfotransferase (SULT2A), SULT2A1 (gene 6822)
As to the kind of experiment: CLD_SULT2A_6hr: CellzDirect (CLD) Gene Expression Assay for sulfotransferase (SULT2A) at 6 hours (AID 2283669).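 Note: hits raise transcript level above the DMSO vehicle baseline.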 Summed up:
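Measured 6 h after dosing, SULT2A1 mRNA in human hepatocyte lysates was quantified by S1 nuclease protection with chemiluminescent detection. Increases fitted against 0.2% DMSO vehicle baseline; phase-contrast cytotoxicity recorded yes/no.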

Read-out in experiment [10]: Cytochrome P450 2B6 (Homo sapiens) (UniProt P20813)
As to the kind of experiment: CLD_CYP2B6_6hr: CellzDirect (CLD) Gene Expression Assay for xenobiotic metabolism (CYP2B6) at 6 hours (AID 2283677).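 Note: actives raise CYP2B6 transcript above DMSO baseline so AC50 marks an inducer.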 In short, it runs like this: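 CYP2B6 transcript levels, read by chemiluminescent qNPA, were fitted for increase versus DMSO baseline; cultured human liver hepatocytes from two donor preparations were harvested 6 h after exposure to test chemicals at multiple concentrations.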

A short description of experiment [11]: CLD_ACTIN_6hr: CellzDirect (CLD) Gene Expression Assay for Baseline Control (Actin) at 6 hours (AID 2283676).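 Note: active means increased actin mRNA relative to DMSO vehicle.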 In short, it runs like this: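 Baseline actin transcript level measured by qNPA (S1 nuclease protection, chemiluminescence) in human hepatocyte cultures 6 h after chemical exposure; 0.2% DMSO vehicle as reference, cytotoxicity noted from morphology.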

Read-out in experiment [12]: xenobiotic metabolism (CYP1A2), CYP1A2 (gene 1544)
As to the kind of experiment: CLD_CYP1A2_6hr: CellzDirect (CLD) Gene Expression Assay for xenobiotic metabolism (CYP1A2) at 6 hours (AID 2283663).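 For AC50: potency is for induction meaning a rise in mRNA above DMSO.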 In short, it runs like this:
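mRNA levels quantified by quantitative nuclease protection assay with chemiluminescence, 6 h after dosing human primary hepatocyte cultures (two donors) across several concentrations, vehicle 0.2% DMSO. Induction fitted upward versus DMSO; phase-contrast cytotoxicity annotated.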

Read-out in experiment [13]: xenobiotic metabolism (CYP1A1), CYP1A1 (gene 1543)
Briefly: CLD_CYP1A1_24hr: CellzDirect (CLD) Gene Expression Assay for xenobiotic metabolism (CYP1A1) at 24 hours (AID 2283673).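 Note: CYP1A1 mRNA level by quantitative nuclease protection with chemiluminescence.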 In short, it runs like this: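 Transcript levels were read at 24 h by qNPA chemiluminescence in human liver primary cells. Cells got daily fresh dosing at multiple concentrations (vehicle 0.2% DMSO). Induction fitted upward against DMSO; phase-contrast cytotoxicity annotated.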

Read-out in experiment [14]: xenobiotic metabolism (CYP1A1), CYP1A1 (gene 1543)
Briefly: CLD_CYP1A1_6hr: CellzDirect (CLD) Gene Expression Assay for xenobiotic metabolism (CYP1A1) at 6 hours (AID 2283661). Summed up: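 Read-out 6 h post-dose: qNPA chemiluminescent quantitation of transcript induction against 0.2% DMSO. Cells were cultured primary human hepatocytes from two separate donor preparations; phase-contrast morphology annotated apparent cytotoxicity.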

Broad substrate specificity ATP-binding cassette transporter ABCG2 (Homo sapiens), sequence (Q9UNQ0 whole entry, looked up): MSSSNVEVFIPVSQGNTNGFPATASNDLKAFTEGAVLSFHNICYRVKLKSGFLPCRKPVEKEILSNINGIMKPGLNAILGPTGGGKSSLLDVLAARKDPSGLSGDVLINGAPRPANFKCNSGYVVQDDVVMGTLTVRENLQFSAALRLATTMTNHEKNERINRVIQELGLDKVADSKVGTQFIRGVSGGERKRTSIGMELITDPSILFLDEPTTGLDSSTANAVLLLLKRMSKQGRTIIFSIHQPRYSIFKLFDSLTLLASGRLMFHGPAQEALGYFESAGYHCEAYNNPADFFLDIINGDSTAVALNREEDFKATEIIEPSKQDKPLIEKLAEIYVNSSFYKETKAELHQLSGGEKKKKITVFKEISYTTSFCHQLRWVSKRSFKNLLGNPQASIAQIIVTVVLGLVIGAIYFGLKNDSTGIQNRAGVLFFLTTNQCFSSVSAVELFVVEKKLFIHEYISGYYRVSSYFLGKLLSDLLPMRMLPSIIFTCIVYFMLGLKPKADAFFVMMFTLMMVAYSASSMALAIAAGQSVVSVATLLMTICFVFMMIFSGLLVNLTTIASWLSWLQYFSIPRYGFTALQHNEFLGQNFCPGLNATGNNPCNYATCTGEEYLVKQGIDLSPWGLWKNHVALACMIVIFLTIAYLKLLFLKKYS

As to `COP(=O)(OC)C(O)C(Cl)(Cl)Cl` (stereo unspecified), the call in experiment [1], in experiment [2], in experiment [3], in experiment [4], in experiment [5] and in experiment [6] was inactive. The result in experiment [7] and in experiment [8] was inactive.
What is called AC50 is the concentration giving half of the maximal activity seen. Turning to `CON=C(C(=O)OC)c1ccccc1CON=C(C)c1cccc(C(F)(F)F)c1`, the call in experiment [1], in [2], in [4], in experiment [5], in [9] and in [6] was inactive. Besides, the outcome in experiment [7] and in [8] was inactive. Also, in experiment [10], the AC50 is 10.2 µM (active).
Turning to `Nc1c(Cl)cc([N+](=O)[O-])cc1Cl`, the outcome in [1], in experiment [2], in experiment [8] and in experiment [11] was inactive. The AC50 in experiment [4] was 38.8 µM (active); in experiment [10], 20 µM (active).
Consider `CC(C)=CC1C(C(=O)OCN2C(=O)C3=C(CCCC3)C2=O)C1(C)C` (stereo unspecified), for which the call in experiment [2], in [12], in [3], in experiment [4], in [9] and in experiment [7] was inactive. Further, the AC50 in experiment [10] is 5.94 µM (active).
On to `CC(=NC#N)N(C)Cc1ccc(Cl)nc1`, for which the compound was called inactive in experiment [1], in [2], in experiment [4], in experiment [5], in experiment [9] and in [7].
`CN1COCN(Cc2cnc(Cl)s2)C1=N[N+](=O)[O-]`: the call in experiment [1], in [2], in [3], in [9], in [6] and in [7] was inactive. Moreover, the compound was classed as inactive in [8].
In the case of `CN(C)C(=O)Nc1cccc(C(F)(F)F)c1`, the result in experiment [1], in experiment [2], in experiment [4] and in experiment [7] was inactive.
Regarding `CCCCOC(=O)[C@@H](C)Oc1ccc(Oc2ccc(C#N)cc2F)cc1`, the compound was classed as inactive in experiment [1], in experiment [4], in experiment [6], in experiment [7] and in experiment [10].
Turning to `Cc1cc(C2CC2)nc(Nc2ccccc2)n1`, the result in experiment [2] and in experiment [7] was inactive. Also, the AC50 in [13] is 29.9 µM (active).
With `CCOC(=O)COc1cc(-c2nn(C)c(OC(F)F)c2Cl)c(F)cc1Cl`, the compound was called inactive in experiment [1], in experiment [12], in experiment [3], in experiment [4], in [9] and in experiment [7]. The outcome in [8] was inactive. Moreover, the AC50 in [10] is 2.63 µM (active).
Regarding `FC(F)C(F)(F)OCC(Cn1cncn1)c1ccc(Cl)cc1Cl` (stereo unspecified), the compound was called inactive in [1], in experiment [9], in experiment [6] and in experiment [7]. For the same compound, the half-maximal activity concentration (AC50) in experiment [12] is 2.45 µM (active); in [4] it was 34.8 µM (active).
Regarding `O=[N+]([O-])c1cc(C(F)(F)F)c(Cl)c([N+](=O)[O-])c1Nc1ncc(C(F)(F)F)cc1Cl`, the compound was called inactive in [4], in experiment [5], in experiment [9] and in experiment [8].
Turning to `CCCCOC(=O)c1ccccc1C(=O)O`, the outcome in experiment [2], in experiment [14], in [3], in experiment [4], in experiment [5] and in experiment [7] was inactive. Moreover, the call in [8] and in experiment [10] was inactive.

For the origin of these results see PubChem BioAssay (EPA / NIEHS).
